Holding throughout (experiment): DAPPL (digital affinity profiling via proximity ligation, sequencing); 10 mM Tris-HCl pH 7.5, 50 mM NaCl, 1 mM DTT, 4% glycerol, room temperature, 30 min; GST-TFs on glutathione beads, 16-mer random dsDNA library, 0.1% formaldehyde crosslink after washing; high values mean tight binding
Experiment [1] has as its target T1, FLI1 (Homo sapiens, UniProt Q01543 1-452).
T1 sequence: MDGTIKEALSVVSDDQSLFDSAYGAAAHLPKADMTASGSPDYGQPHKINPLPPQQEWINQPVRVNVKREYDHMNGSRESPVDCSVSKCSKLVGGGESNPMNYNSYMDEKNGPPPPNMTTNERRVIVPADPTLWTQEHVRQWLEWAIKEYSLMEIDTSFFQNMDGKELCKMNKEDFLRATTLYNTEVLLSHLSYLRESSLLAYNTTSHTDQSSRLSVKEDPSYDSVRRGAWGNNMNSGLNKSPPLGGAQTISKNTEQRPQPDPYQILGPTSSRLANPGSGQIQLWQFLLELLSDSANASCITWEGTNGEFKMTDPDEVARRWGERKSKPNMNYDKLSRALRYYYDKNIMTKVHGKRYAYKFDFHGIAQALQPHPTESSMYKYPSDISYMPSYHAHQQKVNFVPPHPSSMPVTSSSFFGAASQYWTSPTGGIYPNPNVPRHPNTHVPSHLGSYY
The following applies: protein: recombinant; tags: N-terminal GST; dsDNA, one strand shown. Put shortly:
(§1)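 Sequencing on an Illumina NextSeq500 followed washing, crosslinking with 0.1% formaldehyde, proximity ligation (BsaI/T4 ligase, 1 h, 37 °C) and PCR amplification of pools that had been incubated for 30 min at room temperature with 200 nmole of a random double-stranded 16-mer DNA library in Tris/NaCl/DTT/glycerol buffer. Each pool held DNA-barcoded human transcription factors, expressed in yeast as GST fusions and captured on glutathione beads, plus a tag-only sample. Binding signal is a hexamer's read frequency for a factor divided by its frequency in the tag-only sample.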

Experiment [2] deals with T2, ELK1 (Homo sapiens, UniProt P19419 1-428).
T2 sequence: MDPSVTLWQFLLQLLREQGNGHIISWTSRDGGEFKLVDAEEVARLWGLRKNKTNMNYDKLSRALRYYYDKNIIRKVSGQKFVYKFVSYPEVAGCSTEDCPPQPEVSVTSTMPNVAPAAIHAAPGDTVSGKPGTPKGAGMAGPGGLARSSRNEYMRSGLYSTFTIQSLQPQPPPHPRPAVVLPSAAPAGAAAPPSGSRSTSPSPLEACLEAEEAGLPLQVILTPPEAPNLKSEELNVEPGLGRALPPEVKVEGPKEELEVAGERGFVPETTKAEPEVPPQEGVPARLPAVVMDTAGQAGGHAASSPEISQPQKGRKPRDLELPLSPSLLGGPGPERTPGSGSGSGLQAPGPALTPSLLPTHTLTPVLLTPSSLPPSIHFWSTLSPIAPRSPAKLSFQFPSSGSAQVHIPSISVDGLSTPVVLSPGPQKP
As to conditions: protein: recombinant; tags: N-terminal GST; dsDNA, one strand shown. Put shortly:
as §1

The target of experiment [3] is T3, GABPA (Homo sapiens, UniProt Q06546 1-454).
T3 sequence: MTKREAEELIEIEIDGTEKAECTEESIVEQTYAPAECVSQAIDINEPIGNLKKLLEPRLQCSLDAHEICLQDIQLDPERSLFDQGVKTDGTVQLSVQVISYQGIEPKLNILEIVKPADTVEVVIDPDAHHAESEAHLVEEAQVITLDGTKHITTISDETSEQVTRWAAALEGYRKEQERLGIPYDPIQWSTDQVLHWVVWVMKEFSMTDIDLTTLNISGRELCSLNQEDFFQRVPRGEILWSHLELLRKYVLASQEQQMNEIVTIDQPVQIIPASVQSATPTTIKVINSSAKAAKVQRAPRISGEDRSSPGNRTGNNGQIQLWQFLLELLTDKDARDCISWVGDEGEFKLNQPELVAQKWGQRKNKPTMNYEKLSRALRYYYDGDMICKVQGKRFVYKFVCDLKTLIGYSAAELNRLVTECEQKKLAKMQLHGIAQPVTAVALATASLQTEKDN
As to conditions: protein: recombinant; tags: N-terminal GST; dsDNA, one strand shown. The gist of the method:
as §1

Experiment [4] addresses T4, ERG (Homo sapiens, UniProt P11308 1-479).
T4 sequence: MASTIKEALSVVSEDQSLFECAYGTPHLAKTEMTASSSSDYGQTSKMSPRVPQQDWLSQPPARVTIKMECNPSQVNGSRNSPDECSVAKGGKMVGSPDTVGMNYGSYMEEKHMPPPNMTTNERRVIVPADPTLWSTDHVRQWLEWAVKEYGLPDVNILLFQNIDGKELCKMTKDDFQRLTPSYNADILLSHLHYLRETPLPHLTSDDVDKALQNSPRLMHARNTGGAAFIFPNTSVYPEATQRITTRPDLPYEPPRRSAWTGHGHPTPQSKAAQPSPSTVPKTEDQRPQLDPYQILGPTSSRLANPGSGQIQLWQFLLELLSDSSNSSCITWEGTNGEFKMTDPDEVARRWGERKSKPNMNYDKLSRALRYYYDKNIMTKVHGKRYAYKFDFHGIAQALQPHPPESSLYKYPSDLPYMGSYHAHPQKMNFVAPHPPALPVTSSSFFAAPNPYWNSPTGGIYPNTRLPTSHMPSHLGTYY
The following applies: protein: recombinant; tags: N-terminal GST; dsDNA, one strand shown. The gist of the method:
as §1

Experiment [5] concerns the target ELF1 (Homo sapiens, UniProt P32519 1-619). The following applies: protein: recombinant; tags: N-terminal GST; dsDNA, one strand shown. The gist of the method: as §1
Experiment [6] concerns the target T5, EHF (Homo sapiens, UniProt Q9NZC4 1-300).
T5 sequence: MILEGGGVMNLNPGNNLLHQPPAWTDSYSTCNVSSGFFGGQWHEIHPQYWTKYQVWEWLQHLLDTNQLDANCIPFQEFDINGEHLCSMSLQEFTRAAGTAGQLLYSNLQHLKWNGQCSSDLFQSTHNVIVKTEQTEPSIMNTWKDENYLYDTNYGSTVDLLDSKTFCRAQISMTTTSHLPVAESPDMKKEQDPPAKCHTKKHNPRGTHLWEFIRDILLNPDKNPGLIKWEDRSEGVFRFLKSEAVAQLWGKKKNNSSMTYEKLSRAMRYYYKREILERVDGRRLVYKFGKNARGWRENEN
The following applies: protein: recombinant; tags: N-terminal GST; dsDNA, one strand shown. The gist of the method: as §1

The target of experiment [7] is SPI1 (Homo sapiens, UniProt P17947 1-270). The following applies: protein: recombinant; tags: N-terminal GST; dsDNA, one strand shown. Put shortly: as §1
In experiment [8] the target is SPIB (Homo sapiens, UniProt Q01892 1-262). The following applies: protein: recombinant; tags: N-terminal GST; dsDNA, one strand shown. Put shortly:
as §1

Experiment [9] deals with T6, FEV (Homo sapiens, UniProt Q99581 1-238).
T6 sequence: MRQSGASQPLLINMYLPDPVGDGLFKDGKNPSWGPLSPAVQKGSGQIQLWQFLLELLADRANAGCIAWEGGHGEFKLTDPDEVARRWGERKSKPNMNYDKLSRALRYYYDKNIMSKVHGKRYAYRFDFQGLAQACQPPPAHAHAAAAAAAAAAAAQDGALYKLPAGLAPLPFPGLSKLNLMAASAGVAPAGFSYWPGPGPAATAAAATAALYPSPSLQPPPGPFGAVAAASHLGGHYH
As to conditions: protein: recombinant; tags: N-terminal GST; dsDNA, one strand shown. The gist of the method: as §1

Experiment [10] addresses ETV5 (Homo sapiens, UniProt P41161 1-510). The following applies: protein: recombinant; tags: N-terminal GST; dsDNA, one strand shown. Put shortly:
as §1

The target in experiment [11] is HSF1 (Homo sapiens, UniProt Q00613 1-529). As to conditions: protein: recombinant; tags: N-terminal GST; chain copies: 3; dsDNA, one strand shown. The gist of the method: as §1
Chain of HSF1 (Q00613 whole entry): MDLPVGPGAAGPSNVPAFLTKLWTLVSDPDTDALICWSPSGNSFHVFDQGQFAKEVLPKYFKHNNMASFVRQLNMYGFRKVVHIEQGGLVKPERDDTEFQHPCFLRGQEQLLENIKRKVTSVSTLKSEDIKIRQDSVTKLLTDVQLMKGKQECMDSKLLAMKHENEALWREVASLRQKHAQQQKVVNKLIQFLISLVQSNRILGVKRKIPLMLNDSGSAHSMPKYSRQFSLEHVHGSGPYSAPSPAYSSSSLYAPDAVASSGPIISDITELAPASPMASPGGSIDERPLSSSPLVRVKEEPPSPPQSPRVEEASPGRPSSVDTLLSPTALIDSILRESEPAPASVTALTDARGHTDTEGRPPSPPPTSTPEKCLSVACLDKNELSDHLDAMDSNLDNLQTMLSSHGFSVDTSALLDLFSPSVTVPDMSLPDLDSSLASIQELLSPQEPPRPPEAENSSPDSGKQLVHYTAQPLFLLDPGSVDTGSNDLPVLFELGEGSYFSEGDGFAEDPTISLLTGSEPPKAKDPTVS
The target of experiment [12] is T7, SPIC (Homo sapiens, UniProt Q8N5J4 1-248).
T7 sequence: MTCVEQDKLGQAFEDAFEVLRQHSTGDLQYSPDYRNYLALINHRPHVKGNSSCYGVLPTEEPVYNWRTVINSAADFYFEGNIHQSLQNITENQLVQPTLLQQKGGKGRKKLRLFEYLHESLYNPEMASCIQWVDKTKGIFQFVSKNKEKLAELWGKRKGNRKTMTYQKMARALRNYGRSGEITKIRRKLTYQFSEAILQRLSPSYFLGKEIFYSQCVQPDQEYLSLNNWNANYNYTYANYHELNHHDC
The following applies: protein: recombinant; tags: N-terminal GST; dsDNA, one strand shown. The gist of the method: as §1

The target in experiment [13] is ELF4 (Homo sapiens, UniProt Q99607 1-663). As to conditions: protein: recombinant; tags: N-terminal GST; dsDNA, one strand shown. The gist of the method: as §1
Chain of ELF4 (Q99607 whole entry): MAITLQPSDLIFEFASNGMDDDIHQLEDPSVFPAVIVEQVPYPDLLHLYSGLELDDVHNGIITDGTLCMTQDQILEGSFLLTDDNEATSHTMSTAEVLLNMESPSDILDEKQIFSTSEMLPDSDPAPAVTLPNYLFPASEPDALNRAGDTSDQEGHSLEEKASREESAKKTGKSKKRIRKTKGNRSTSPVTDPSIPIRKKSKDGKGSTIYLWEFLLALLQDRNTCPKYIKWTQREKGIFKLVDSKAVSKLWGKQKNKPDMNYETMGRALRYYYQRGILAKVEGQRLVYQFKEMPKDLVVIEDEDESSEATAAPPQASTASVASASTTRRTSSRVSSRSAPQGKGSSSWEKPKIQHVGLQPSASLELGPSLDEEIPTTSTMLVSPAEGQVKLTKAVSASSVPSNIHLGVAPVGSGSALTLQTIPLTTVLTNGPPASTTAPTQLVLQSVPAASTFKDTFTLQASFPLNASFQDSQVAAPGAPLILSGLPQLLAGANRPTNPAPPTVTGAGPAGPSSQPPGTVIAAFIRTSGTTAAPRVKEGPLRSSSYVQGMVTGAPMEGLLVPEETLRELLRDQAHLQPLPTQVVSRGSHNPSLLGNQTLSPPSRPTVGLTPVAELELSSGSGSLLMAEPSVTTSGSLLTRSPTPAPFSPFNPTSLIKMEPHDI
In experiment [14] the target is T8, ELK4 (Homo sapiens, UniProt P28324-2 1-405).
T8 sequence: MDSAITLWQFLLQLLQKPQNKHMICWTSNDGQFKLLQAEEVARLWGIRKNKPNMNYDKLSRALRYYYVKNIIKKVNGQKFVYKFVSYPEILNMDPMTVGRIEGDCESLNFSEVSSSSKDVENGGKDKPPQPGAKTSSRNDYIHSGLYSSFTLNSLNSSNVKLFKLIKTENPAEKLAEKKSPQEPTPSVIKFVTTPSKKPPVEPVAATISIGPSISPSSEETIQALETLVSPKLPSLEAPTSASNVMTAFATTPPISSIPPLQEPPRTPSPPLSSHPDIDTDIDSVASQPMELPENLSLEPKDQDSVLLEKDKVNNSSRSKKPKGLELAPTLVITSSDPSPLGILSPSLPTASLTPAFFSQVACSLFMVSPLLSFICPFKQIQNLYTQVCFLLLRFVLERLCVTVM
As to conditions: protein: recombinant; tags: N-terminal GST; dsDNA, one strand shown. Put shortly:
as §1

Experiment [15] deals with T9, ETV2 (Homo sapiens, UniProt O00321 1-342).
T9 sequence: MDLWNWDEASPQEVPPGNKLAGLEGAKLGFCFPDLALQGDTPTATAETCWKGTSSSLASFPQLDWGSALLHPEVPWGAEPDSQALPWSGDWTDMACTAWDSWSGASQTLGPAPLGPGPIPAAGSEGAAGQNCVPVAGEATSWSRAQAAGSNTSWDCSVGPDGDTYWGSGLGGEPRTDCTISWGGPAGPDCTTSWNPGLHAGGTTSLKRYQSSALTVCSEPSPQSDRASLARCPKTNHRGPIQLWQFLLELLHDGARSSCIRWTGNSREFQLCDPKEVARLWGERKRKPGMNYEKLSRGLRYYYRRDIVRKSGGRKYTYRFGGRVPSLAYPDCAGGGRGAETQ
The following applies: protein: recombinant; tags: N-terminal GST; dsDNA, one strand shown. The gist of the method:
as §1

Experiment [16] addresses T10, ELF3 (Homo sapiens, UniProt P78545 1-371).
T10 sequence: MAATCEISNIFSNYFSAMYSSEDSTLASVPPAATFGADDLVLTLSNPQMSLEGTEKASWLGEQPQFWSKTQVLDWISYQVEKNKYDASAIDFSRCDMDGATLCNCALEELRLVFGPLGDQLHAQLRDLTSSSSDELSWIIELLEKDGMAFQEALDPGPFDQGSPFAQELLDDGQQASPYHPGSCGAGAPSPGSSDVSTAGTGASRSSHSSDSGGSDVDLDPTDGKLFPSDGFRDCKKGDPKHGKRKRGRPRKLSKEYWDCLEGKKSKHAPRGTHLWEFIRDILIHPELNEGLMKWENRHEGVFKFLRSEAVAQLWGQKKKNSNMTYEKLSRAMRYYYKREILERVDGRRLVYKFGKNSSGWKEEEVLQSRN
As to conditions: protein: recombinant; tags: N-terminal GST; dsDNA, one strand shown. Put shortly:
as §1

Experiment [17] concerns the target CRX (Homo sapiens, UniProt O43186 1-299). The following applies: protein: recombinant; tags: N-terminal GST; dsDNA, one strand shown. The gist of the method:
as §1

Experiment [18] addresses ETV1 (Homo sapiens, UniProt P50549 1-477). The following applies: protein: recombinant; tags: N-terminal GST; dsDNA, one strand shown. The gist of the method:
as §1

Chain of SPIB (Q01892 whole entry): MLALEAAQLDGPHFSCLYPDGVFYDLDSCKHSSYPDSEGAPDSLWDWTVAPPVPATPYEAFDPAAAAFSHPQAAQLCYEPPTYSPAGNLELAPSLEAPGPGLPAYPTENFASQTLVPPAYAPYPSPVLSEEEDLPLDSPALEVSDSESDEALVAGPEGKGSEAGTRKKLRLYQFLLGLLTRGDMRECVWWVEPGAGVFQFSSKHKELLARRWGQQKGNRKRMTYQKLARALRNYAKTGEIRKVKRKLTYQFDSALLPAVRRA
Chain of ETV1 (P50549 whole entry): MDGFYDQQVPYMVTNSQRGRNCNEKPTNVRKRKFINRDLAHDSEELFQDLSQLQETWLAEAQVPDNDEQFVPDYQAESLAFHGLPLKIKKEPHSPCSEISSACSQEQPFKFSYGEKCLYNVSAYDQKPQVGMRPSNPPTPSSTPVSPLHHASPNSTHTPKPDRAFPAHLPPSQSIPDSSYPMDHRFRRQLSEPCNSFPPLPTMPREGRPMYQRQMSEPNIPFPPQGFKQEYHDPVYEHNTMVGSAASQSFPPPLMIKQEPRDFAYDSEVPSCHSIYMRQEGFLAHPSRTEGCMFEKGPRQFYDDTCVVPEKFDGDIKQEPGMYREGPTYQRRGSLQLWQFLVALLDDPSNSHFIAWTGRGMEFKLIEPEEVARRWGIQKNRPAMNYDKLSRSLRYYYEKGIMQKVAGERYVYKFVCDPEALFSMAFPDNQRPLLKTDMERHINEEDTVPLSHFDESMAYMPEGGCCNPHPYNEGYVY
Chain of ETV5 (P41161 whole entry): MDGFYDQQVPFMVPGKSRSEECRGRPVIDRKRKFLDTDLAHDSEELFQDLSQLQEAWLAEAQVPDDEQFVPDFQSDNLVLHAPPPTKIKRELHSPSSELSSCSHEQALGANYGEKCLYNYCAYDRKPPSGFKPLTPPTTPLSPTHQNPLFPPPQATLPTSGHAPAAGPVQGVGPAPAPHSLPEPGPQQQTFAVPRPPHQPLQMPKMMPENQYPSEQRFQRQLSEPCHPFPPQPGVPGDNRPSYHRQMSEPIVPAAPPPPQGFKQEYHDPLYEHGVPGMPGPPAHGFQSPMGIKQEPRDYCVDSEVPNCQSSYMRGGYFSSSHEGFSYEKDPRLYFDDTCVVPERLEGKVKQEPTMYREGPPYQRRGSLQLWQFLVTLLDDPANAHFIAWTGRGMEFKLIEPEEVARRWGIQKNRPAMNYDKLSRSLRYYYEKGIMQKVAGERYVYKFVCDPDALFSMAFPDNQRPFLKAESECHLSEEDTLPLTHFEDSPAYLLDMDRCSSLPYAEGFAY
Chain of ELF1 (P32519 whole entry): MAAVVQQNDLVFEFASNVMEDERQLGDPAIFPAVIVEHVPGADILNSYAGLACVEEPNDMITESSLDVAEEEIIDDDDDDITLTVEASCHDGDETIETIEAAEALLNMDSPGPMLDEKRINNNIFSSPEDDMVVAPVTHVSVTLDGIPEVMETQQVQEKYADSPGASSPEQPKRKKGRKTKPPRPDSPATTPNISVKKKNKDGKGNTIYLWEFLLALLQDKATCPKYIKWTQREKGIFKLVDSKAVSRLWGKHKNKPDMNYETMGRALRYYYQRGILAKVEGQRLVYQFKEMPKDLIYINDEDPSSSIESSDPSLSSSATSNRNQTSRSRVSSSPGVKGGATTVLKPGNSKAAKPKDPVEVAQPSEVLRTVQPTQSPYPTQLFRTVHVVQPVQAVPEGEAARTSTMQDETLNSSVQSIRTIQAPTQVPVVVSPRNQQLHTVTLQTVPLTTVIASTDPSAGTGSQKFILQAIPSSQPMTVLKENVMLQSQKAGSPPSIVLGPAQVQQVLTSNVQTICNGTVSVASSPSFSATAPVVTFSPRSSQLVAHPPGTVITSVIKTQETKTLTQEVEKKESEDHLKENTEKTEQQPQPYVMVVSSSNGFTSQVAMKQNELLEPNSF
Chain of CRX (O43186 whole entry): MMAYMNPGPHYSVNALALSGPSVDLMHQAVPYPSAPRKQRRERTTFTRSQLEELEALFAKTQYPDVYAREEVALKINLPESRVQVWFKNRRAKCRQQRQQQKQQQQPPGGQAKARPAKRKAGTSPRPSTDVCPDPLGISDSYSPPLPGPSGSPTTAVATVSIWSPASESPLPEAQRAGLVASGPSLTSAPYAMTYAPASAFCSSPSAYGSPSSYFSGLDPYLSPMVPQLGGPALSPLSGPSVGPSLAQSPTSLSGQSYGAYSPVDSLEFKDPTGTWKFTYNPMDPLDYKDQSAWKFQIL

Turning to TAGCTG, the binding signal in [1] was 1.29 fold enrichment (6-mer frequency, TF over GST control); in experiment [2], 1.19 fold enrichment (6-mer frequency, TF over GST control); in experiment [3] it was 1.21 fold enrichment (6-mer frequency, TF over GST control); in experiment [4] it was 1.11 fold enrichment (6-mer frequency, TF over GST control); in experiment [5], 1.24 fold enrichment (6-mer frequency, TF over GST control); in experiment [6], 1.31 fold enrichment (6-mer frequency, TF over GST control). Moreover, the binding signal in experiment [7] was 1.22 fold enrichment (6-mer frequency, TF over GST control); in [8] it was 1.3 fold enrichment (6-mer frequency, TF over GST control); in [9], 1.16 fold enrichment (6-mer frequency, TF over GST control); in experiment [10], 1.06 fold enrichment (6-mer frequency, TF over GST control); in experiment [11], 1.23 fold enrichment (6-mer frequency, TF over GST control); in [12], 1.09 fold enrichment (6-mer frequency, TF over GST control). The binding signal in [13] was 1.2 fold enrichment (6-mer frequency, TF over GST control); in experiment [14], 1.23 fold enrichment (6-mer frequency, TF over GST control); in experiment [15] it was 1.15 fold enrichment (6-mer frequency, TF over GST control); in experiment [16] it was 1.17 fold enrichment (6-mer frequency, TF over GST control); in experiment [17] it was 1.38 fold enrichment (6-mer frequency, TF over GST control); in [18], 1.12 fold enrichment (6-mer frequency, TF over GST control).

For the origin of these results see paper PMC7862700, “An all-to-all approach to the identification of sequence-specific readers for epigenetic DNA modifications on cytosine”.
